Values joined by “and” are separate entries in the source; they are usually repeats but may differ in a detail not shown here. Equal entries are not always repeated. Hit rate of the full screen: of about 330,000 compounds, about 1,500 (0.45%) were called active. A call without a number means that no potency is given here. Inconclusive results (about 6%) are left out. This is one part of a sample in which actives are shown more often than they occur. The call rests on the fitted dose curve; tested in A549 cells. A structure can be active in one record and inactive in another.
assay: qHTS for Stage-Specific Inhibitors of Vaccinia Orthopoxvirus: Venus Reporter Primary qHTS; details: Vaccinia virus Venus reporter expression, fluorescence; series mostly up to 36.5 µM; further: nearly all actives have a fitted effect of over 30% in size
Potency means the concentration at half of the fitted maximal effect.

Compound	Potency	activity change, negative = inhibition
CN(C)Cc1cn(-c2ccccc2)nc1-c1ccccc1	inactive	–
COC1CC(OC2CC[C@@]3(C=O)C4CC[C@]5(C)C(C6=CC(=O)OC6)CC[C@@]5(O)C4CC[C@]3(O)C2)OC(C)C1O (stereo not given in full)	0.282 µM (active)	–
CCCCC(CCCC)c1ccc(C=Nc2ccc(/C=C/c3ccnc4ccccc34)cc2)cc1	inactive	–
COc1ccc(Cc2nnc(SCC(=O)c3cccc([N+](=O)[O-])c3)n2C)cc1	inactive	–
CC1(C)OC(=O)C2=C(C[C@@H](C3CC3)O[C@H]2CCc2cccc(Cl)c2)O1	inactive	–
O=C(CSc1nc2ccccc2[nH]1)Nc1nc(-c2ccccc2)c(-c2ccccc2)o1	inactive	–
NC(c1ccccc1)c1csc(NC(=O)Nc2cccc(C(F)(F)F)c2)n1 (stereo not given)	11.2 µM (active)	–
CCCCNC(=O)C[C@@H]1C[C@@]2(C(=O)OCC)CCC=C2N(Cc2cccc3ccccc23)C1=O	inactive	–
COc1ccc(C2=Nc3ccccc3NC(=O)C2N(C(=O)c2cc3ccccc3[nH]2)c2ccccc2)cc1 (stereo not given)	inactive	–
Cc1nc2c(OCc3ccc(Cl)cc3)cccn2c1N(C)Cc1cccs1	inactive	–
CCOc1ccc(/C=N/NC(N)=S)cc1	1 µM (active)	–
COc1ccc2c(C(=O)c3ccc(C)cc3)n(CCC(N)=O)[n+]([O-])c2c1	inactive	–
COc1ccc(Cc2nnc(N/N=C/c3ccccc3O)[nH]c2=O)cc1OC	1.26 µM (active)	–
COc1ccc(C(=O)C(OP(=O)(OC)OC)c2ccccc2OC)cc1 (stereo not given)	inactive	–
CC(C)(C)CC(C)(C)NCC(O)COCCOc1ccc(Br)cc1 (stereo not given)	10 µM (active)	–
O=C(c1ccc(C(F)(F)F)cc1)N1CCC(=O)N([C@H](COCc2ccccc2)Cc2ccccc2)CC1	inactive	–
CCOc1ccc(-c2cc(C(=O)N/N=C/c3ccc(O)cc3)c3ccccc3n2)cc1	inactive	–
CC(=CCOc1ccc2ccc(=O)oc2c1)C1=CC(=O)C(C)(C)O1	3.55 µM (active)	–
CC1(C(=O)NCC2CCOCC2)Cc2c(-c3cccc(C(N)=O)c3)ccnc2O1 (stereo not given)	inactive	–
Cc1cccc(-c2nnc(SC(C)C(=O)Nc3ccccc3)n2C)c1 (stereo not given)	inactive	–
C#CCOCCOCCOCCNc1nc(N2CCN(C(=O)CCCCCCCCCCNC(=O)[C@H]([C@@H](C)CC)n3cc(CCCCN=C(N)N)nn3)CC2)nc(N2CCN(C(=O)CCCCCCCCCCNC(=O)[C@H](CO)n3cc(CCCSC)nn3)CC2)n1	15.8 µM (active)	–
CCCCCCCCCCOC(=O)Cn1c(COc2cccc(OC)c2)[n+](C)c2ccccc21	11.2 µM (active)	–
Clc1ccc(Cn2ncc3c(NCc4cccnc4)ncnc32)cc1	8.91 µM (active)	–
NC(c1csc(NC(=O)Nc2cccc(C(F)(F)F)c2)n1)C1CCCCC1 (stereo not given)	10 µM (active)	–

Compound	Potency	activity change, negative = inhibition
COC(=O)[C@@]12C[C@@H](CC(=O)N3CCCCC3)C(=O)N(Cc3ccc4c(c3)OCO4)C1=CCC(C)(C)C2	inactive	–
O=C1CCN(Cc2ccc(-c3ccccc3)cc2)CCN1Cc1ccccn1	inactive	–
N#Cc1ccc(C(C(=O)NCc2ccccc2)n2c(=O)c(-c3ccco3)nc3ccccc32)cc1 (stereo not given)	inactive	–
COc1cccc(-c2nc(Nc3ccncc3)c3ccccc3n2)c1	inactive	–
Cc1ccccc1-c1csc(C(O)c2cccc(Cl)c2)n1 (stereo not given)	inactive	–
Cc1ccc(C(=O)O)cc1NC(=O)c1ccc(Cn2nc(C)c(Cl)c2C)o1	inactive	–
COC(=O)C1CCCCN1Cc1ccc2c(c1)CN(Cc1cc(OC)c3c(c1)OCO3)CCO2 (stereo not given)	inactive	–
C/C(=N\NC(=O)Cc1ccc(Cl)cc1)c1ccccn1	6.31 µM (active)	–
Cc1ccc(S(=O)(=O)N2[C@@H](Cc3ccccc3)CO[C@H]2CC(=O)OCc2ccccc2)cc1	inactive	–
O=C(COc1ccccc1C(=O)Nc1ccccc1)Nc1cccc(F)c1	inactive	–
Cc1ccc(-c2nc3c(Cl)cc(C(F)(F)F)cn3c2Cc2cccc(Cl)c2)cc1	inactive	–
COc1ccc(OCC(O)CNCCNc2nccc(C(F)(F)F)n2)cc1 (stereo not given)	inactive	–
COc1cc(C(O)c2nc(-c3cnn(C)c3)cs2)ccc1F (stereo not given)	inactive	–
CNC(=O)c1cccc2nc3ccccc3nc12	6.31 µM (active)	–
CN(O)C(=S)c1ccccc1	11.2 µM (active)	–
CC(C)Oc1c(Br)cc(Br)cc1/C=N/NC(N)=S	5.01 µM (active)	–
COC(=O)NC1(C(F)(F)F)NC(=O)N(C2CCCCC2)C1=O (stereo not given)	inactive	–
O=Cc1cn(-c2ccccc2)nc1-c1ccccn1	inactive	–
Cc1ccc(C)c(S(=O)(=O)n2nc(C)c(S(=O)(=O)N3CCC(C)CC3)c2C)c1	inactive	–
NCCCCC(C(=O)O)N(C(=O)OCc1ccccc1)C(=O)OCc1ccccc1 (stereo not given)	inactive	–
Brc1ccc2nc(-c3ccccc3)c(Cc3ccccc3)n2c1	inactive	–
CCOc1cc(C=NNC(=O)CCCC(=O)NN=Cc2ccc(O)c(OCC)c2)ccc1O	inactive	–
CN(C)CCNC(=O)Nc1cccc(Cl)c1Cl	inactive	–
CCCCCNC(=O)Cc1ccc(OC)cc1	inactive	–

Compound	Potency	activity change, negative = inhibition
CSc1ncc(Sc2ccccc2)c(C(=O)O)n1	inactive	–
COc1ccc(NC(=O)c2cnc(NS(=O)(=O)c3ccccc3)nc2)cc1	inactive	–
Cc1ccc(C(=O)Nc2nc3ccc(Cl)cc3s2)o1	–	-7.19% [at 7.34 µM] (inactive)
CCOc1ccc(CCN2C(=S)N([C@@H](CC(C)C)CN3CCC[C@@H]3CN3C(=S)NC[C@@H]3Cc3ccc(O)cc3)C[C@@H]2CC(C)C)cc1	inactive	–
COc1ccc(NC(=O)C2Cc3c(-c4ccc5c(c4)OCO5)ccnc3O2)cn1 (stereo not given)	inactive	–
Cc1ccccc1Cn1c(C)c(C(=O)NCc2cccc(C(F)(F)F)c2)sc1=O	inactive	–
CCC(C(=O)NCc1ccccc1)n1c(Cc2cc(F)cc(F)c2)nc2ccccc21 (stereo not given)	inactive	–
Cc1ccc(NC(=O)NC(=O)c2ccccc2)cc1F	inactive	–
CN1CC[C@H](c2c(O)cc(O)c3c(=O)cc(-c4ccccc4Cl)oc23)[C@H](O)C1	0.0794 µM (active)	–
CCCC[C@@H]1CN=C(N)N1CCc1cccc(F)c1	inactive	–
C=CC[C@@H](CC(=O)N[C@H](CO)Cc1ccccc1)C(=O)N[C@@H](COC(=O)[C@@H](CC=C)Cc1ccc(F)cc1)Cc1c[nH]c2ccccc12	inactive	–
CCc1nc2c(OCc3cccc(OC)c3)cccn2c1N(C)C(=O)C(C)C	inactive	–
CC(=O)Nc1cccc(-c2csc(Nc3cccc(C)n3)n2)c1	inactive	–
C/C=C/NNC(=O)Cc1ccc(OC)cc1	10 µM (active)	–
C=CC[C@@H](CC(=O)N[C@H](CO)Cc1ccccc1)C(=O)N[C@H](C)COC(=O)[C@@H](CC=C)Cc1ccc(F)cc1	inactive	–
Cc1ccc(-c2nn(-c3ccccc3)cc2/C=N/NC(=O)c2ccc3c(c2)OCO3)cc1	inactive	–
O=C(NCc1cccnc1)c1cc(C2CCCN(C(=O)C3CCCCC3)C2)on1 (stereo not given)	inactive	–
CN(C)C(=O)c1coc2nc3ccccc3nc12	inactive	–
OC(Cc1ccc2ccccc2n1)c1ccc(Cl)c(Cl)c1 (stereo not given)	inactive	–
OCCCNc1nccc(-c2cc(Nc3cccc(Cl)c3)ncn2)n1	0.891 µM (active)	–
CC1(C)OC(=O)C2=C(C[C@@H](C3CCCCC3)O[C@@H]2c2ccc(Cl)cc2)O1	inactive	–
CCCCc1c(-c2ccc(Cl)cc2)ncn1CCc1ccccc1OC	inactive	–
O=S(=O)(Nc1n[nH]c(C(F)(F)F)n1)c1ccccc1	inactive	–
COC(=O)C1(C(=O)OC)C[C@H](c2ccccc2)N(Cc2ccccc2OC)[C@@H]1c1ccccc1	inactive	–

Compound	Potency	activity change, negative = inhibition
Cc1c(Cl)c([N+](=O)[O-])nn1Cc1ccc(C(=O)N/N=C\c2cc(Cl)ccc2O)o1	5.62 µM (active)	–
O=C(NCc1ccc(F)cc1)c1cc(C2CCCCN2C(=O)C2CCCCC2)on1 (stereo not given)	inactive	–
Cc1ccccc1-c1ccc(Nc2ccc(C(=O)N3CCOCC3)cc2)nn1	inactive	–
Cc1c(Cl)c([N+](=O)[O-])nn1CCCC(=O)Nc1cc(Cl)ccc1Cl	inactive	–
CCCCn1nnnc1C(c1cccc(OC)c1OC)N1CCN(C/C=C/c2ccccc2)CC1 (stereo not given)	inactive	–
Cc1cnc(CNc2nc(-c3cccnc3)nc3ccccc23)cn1	inactive	–
COc1ccc(OC)c(NC(=O)c2sc3nc(C)cc(C)c3c2N)c1	inactive	–
CCn1c(=O)c(=O)[nH]c2c(=O)oc3ccc(S(=O)(=O)Nc4ccc(OC)cc4)cc3c21	inactive	–
CC(=O)OC1C2(CC3N4C(=O)C5(CO)SSC4(CC31O)C(=O)N5C)OC(C)C(C)(C)C2=O (stereo not given)	3.16 µM (active)	–
COc1ccc(NC(=O)CN(C)CC(=O)Nc2cccc(C(F)(F)F)c2)cc1	inactive	–
SCc1nc2ccc(Cl)cc2[nH]1	inactive	–
CSc1nc(Nc2ccc(F)cc2)cc(-c2ccccc2)n1	inactive	–
N=C1c2ccccc2-c2ccccc21	inactive	–
CCOC(=O)[C@]12CCCC=C1N(CCC1=CCCCC1)C(=O)[C@H](CC(=O)N1CCCCC1)C2	inactive	–
CN(CC(=O)O)C(=O)c1ccccc1	inactive	–
CC(C)(C)NCC(O)COc1cccc2[nH]c(=O)[nH]c12 (stereo not given)	inactive	–
CCCCCc1c(Cc2ccccc2)ncn1CCc1ccccc1OC	1.41 µM (active)	–
Cc1cccc(N2CCN(c3ccc(NC(=O)/C=C\C(=O)O)cc3)CC2)c1	inactive	–
CC(C)C1C(=O)N(Cc2cn(CCC3OCCO3)nn2)CCS(=O)(=O)N1Cc1ccc(-c2ccccc2C(F)(F)F)cc1 (stereo not given)	inactive	–
CN(C)c1ccc(/C=C/C=C/c2ccnc3ccccc23)cc1	inactive	–
CCCNC(=O)C1(C)CCN1C(=O)Cc1ccc(-c2ccccc2)cc1 (stereo not given)	inactive	–
COc1ccc(CC(=O)Nc2ccc(C(=O)NC(C)(C)C)cc2)cc1	inactive	–
N#Cc1c(Cl)c(Cl)c(Cl)c(C#N)c1Cl	inactive and 14.1 µM (active)	–

From PubChem BioAssay AID720580 (National Center for Advancing Translational Sciences (NCATS), 2013)
